Laboratory results as given in PubChem BioAssay (Tox21).
Inconclusive results are not listed. Entries that show only a call come without a potency. Active and inactive are the calls of the source. Unless noted, calls come from the whole dose curve; as a rule, active = well fitted curve in the direction sought with a large enough effect in the repeat runs; inconclusive = weak or mixed curves; inactive = no such curve, though single readings can be large; an effect the other way counts as inactive or inconclusive.

How the values were obtained:
[1] = A CellTox Green Cytotoxicity Assay to monitor cytotoxicity in HepG2 cells - 8 hour (AID 1224890); note: nearly all actives have a fitted effect of over 45% in size
Summary of the method: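 Fluorescent DNA-binding dye, 600 HepG2 cells/well, 5 h preincubation then compound in DMSO; same plates read at 0–40 h, 37 C.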

[2] = qHTS assay to identify small molecule antagonists of the estrogen receptor alpha (ER-alpha) signaling pathway using the BG1 cell line in the presence of 0.1 nM 17-beta-estradiol - cell viability counter screen (AID 1259241); note: nearly all actives have a fitted effect of over 40% in size; note: potency is the fitted concentration of half-maximal effect
Summary of the method: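 Following 5 days in phenol red-free medium with charcoal-stripped serum, VM7Luc4E2 cells received test compounds alongside 0.1 nM 17beta-estradiol (final) at 37C for 22 hr. Live cells were then quantified via protease-substrate fluorescence.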

[3] = biological target: Estrogen receptor (Homo sapiens) (UniProt P03372); experiment: qHTS assay to identify small molecule antagonists of the estrogen receptor alpha (ER-alpha) signaling pathway using the BG1 cell line in the presence of 0.1 nM 17-beta-estradiol (AID 1259244); note: nearly all actives have a fitted effect of over 50% in size
Summary of the method: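 Seeding of stripped-serum-adapted VM7Luc4E2 cells, 24 h attachment, compound transfer, then 0.1 nM final 17beta-estradiol; after 22 h incubation, ONE-Glo reagent and luminescence reading.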

[4] = qHTS assay to identify small molecule HDAC inhibitors (AID 1259364); note: potency is the fitted concentration of half-maximal effect;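 note: wild-type HCT-116 cells with endogenous class I/II HDAC activity; nearly all actives have a fitted effect of over 45% in size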
Summary of the method: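 After a 2 hr compound incubation (37C, 5% CO2), HCT-116 cells seeded at 1,500/well the day before received HDAC-Glo reagent; signal read as luminescence after 30 min at room temperature.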

[5] = qHTS assay to identify small molecule HDAC inhibitors - cell viability counter screen (AID 1259365); note: nearly all actives have a fitted effect of over 50% in size; note: potency is the fitted concentration of half-maximal effect
Summary of the method: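 HCT-116 wild-type, overnight attachment; 2hr drug exposure, 37C; CellTiter-Glo luminescent ATP readout after 30min RT.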

[6] = qHTS assay to identify small molecule agonists of the sonic hedgehog signaling (Shh) pathway - cell viability counter screen (AID 1259366); note: nearly all actives have a fitted effect of over 50% in size; note: potency is the fitted concentration of half-maximal effect
Summary of the method: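 Compounds in DMSO were pin-transferred onto 3T3 Gli1-Luc cells that had settled 4hr; plates then stood 24hr at 37C and 5% CO2. One hour before the end, CellTiter-Fluor was added and fluorescence recorded.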

[7] = qHTS assay to identify small molecule antagonists of the sonic hedgehog signaling (Shh) pathway - cell viability counter screen (AID 1259367); note: nearly all actives have a fitted effect of over 55% in size; note: potency is the fitted concentration of half-maximal effect
Summary of the method: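 Fluorescence read-out (CellTiter-Fluor, 1 hr at 37C) taken after 23 hr compound treatment of 3T3 Gli1-Luc cells stimulated with conditioned medium. Cells were seeded at 2,000 per well and pre-incubated 4 hr.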

[8] = qHTS assay to identify small molecule agonists of the sonic hedgehog signaling (Shh) pathway (AID 1259368; calls by dose curve;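 note: NIH/3T3-derived 3T3Gli1-Luc cells carrying a stable Gli1-driven firefly luciferase reporter; series mostly up to about 92 µM; nearly all actives have a fitted effect of over 15% in size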)
Summary of the method: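 Stable NIH/3T3 Gli1-Luc reporter clone; 24 hr cpd exposure after a 4 hr settling period; luminescence endpoint.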

[9] = qHTS assay to identify small molecule agonists of the androgen receptor (AR) signaling pathway in the presence of an antagonist - cell viability counter screen (AID 1259379); note: nearly all actives have a fitted effect of over 25% in size; note: potency is the fitted concentration of half-maximal effect
Summary of the method: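 Counter screen for cell viability run in parallel with the AR agonist-mode luciferase assay. MDA-kb2 cells were co-treated with nilutamide (3.0uM final) and compounds, then incubated 16 hr at 37C, and CellTiter-Fluor fluorescence was measured.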

[10] = qHTS assay to identify small molecule antagonists of the estrogen receptor beta (ER-beta) signaling pathway - cell viability counter screen (AID 1259382); note: series mostly up to about 92 µM; nearly all actives have a fitted effect of over 55% in size
Summary of the method: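 HEK293T ER-beta-UAS-bla, 2% charcoal-stripped FBS; compounds + 1nM E2 16 hr 37C; CellTiter-Glo luminescence, 30 min RT.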

[11] = biological target: Estrogen receptor (Homo sapiens) (UniProt P03372); experiment: qHTS assay to identify small molecule agonists of the estrogen receptor alpha (ER-alpha) signaling pathway in the presence of an antagonist (AID 1259383; calls by dose curve; note: top concentration of the series differs between compounds; nearly all actives have a fitted effect of over 15% in size)
Summary of the method: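 ER-alpha agonism measured under antagonist challenge: 10.0nM ICI-182,780 (final) plus compound, 15 concentrations, 22hr, VM7Luc4E2 ERE-luciferase cells. Read by luminescence.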

[12] = biological target: Androgen receptor (Homo sapiens) (UniProt P10275); experiment: qHTS assay to identify small molecule antagonists of the androgen receptor (AR) signaling pathway using the MDA cell line in the presence of 0.5 nM R1881 (AID 1259243); note: nearly all actives have a fitted effect of over 50% in size
Summary of the method: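 Cells: MDA-kb2 (MMTV-luc). Stimulus: 0.5 nM R1881. Time: 16 hr, 37C, no CO2. Detection: ONE-Glo luminescence after 30 min at RT.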

[13] = qHTS assay to identify small molecule antagonists of the sonic hedgehog signaling (Shh) pathway (AID 1259369; calls by dose curve; note: nearly all actives have a fitted effect of over 45% in size; note: potency is the fitted concentration of half-maximal effect)
Summary of the method: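 Gli1 transcriptional reporter (firefly Luc) in NIH/3T3 background, conditioned-medium activated. 24hr exposure, luminescence endpoint.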

[14] = biological target: Estrogen receptor beta (Homo sapiens) (UniProt Q92731); experiment: qHTS assay to identify small molecule agonists of the estrogen receptor beta (ER-beta) signaling pathway (AID 1259377; active = well fitted activation curve with a large enough effect in the signal ratio in the repeat runs, not every such curve was filed as active; the % refers to the signal ratio)
Summary of the method: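 qHTS in ER-beta-UAS-bla HEK293T cells: 6 hr settling, then 16 hr compound at 37C, then LiveBLAzer substrate 2 h at RT before fluorescence reading.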

[15] = biological target: Estrogen receptor beta (Homo sapiens) (UniProt Q92731); experiment: qHTS assay to identify small molecule antagonists of the estrogen receptor beta (ER-beta) signaling pathway (AID 1259378; active = well fitted inhibition curve with a large enough effect in the signal ratio in the repeat runs, not every such curve was filed as active; the % refers to the signal ratio)
Summary of the method: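 ER-beta-UAS-bla HEK293T cells in 2% charcoal-stripped FBS medium treated with compound plus 1nM final 17-beta-estradiol for 16 hr at 37C. Beta-lactamase reporter read by FRET substrate fluorescence after 2 hours at room temperature.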

[16] = biological target: Androgen receptor (Homo sapiens) (UniProt P10275); experiment: qHTS assay to identify small molecule agonists of the androgen receptor (AR) signaling pathway in the presence of an antagonist (AID 1259381; calls by dose curve; note: nearly all actives have a fitted effect of over 15% in size)
Summary of the method: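 AR antagonist background: nilutamide 3.0uM final. Cell line: MDA-kb2, MMTV-driven luciferase, responsive to both AR and GR. Exposure 16hr, 37C, no CO2; ONE-Glo luminescence.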

[17] = qHTS assay to identify small molecule agonists or antagonists of the thyroid stimulating hormone receptor (TSHR) signaling pathway - wild type cell line counter screen (AID 1259384; calls by dose curve)
Summary of the method: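 Wild-type Hek293 cells, 800/well, 18 h at 37C, then compound with Ro20-1724 for 30 min RT. cAMP by HTRF (cAMP-d2/anti-cAMP cryptate), 1 h RT, fluorescence read. 15 concentrations, triplicates.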

[18] = qHTS assay to identify small molecule agonists of the estrogen receptor beta (ER-beta) signaling pathway - cell viability counter screen (AID 1259380); note: nearly all actives have a fitted effect of over 30% in size
Summary of the method: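 In this qHTS counter screen, HEK293T cells carrying an ER-beta/UAS beta-lactamase reporter, grown in 2% charcoal-stripped FBS, received compound for 16 hr; ATP-based CellTiter-Glo luminescence was then read after 30 min at room temperature.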

[19] = qHTS assay to identify small molecule antagonists of the androgen receptor (AR) signaling pathway using the MDA cell line in the presence of 0.5 nM R1881 - cell viability counter screen (AID 1259242); note: nearly all actives have a fitted effect of over 45% in size
Summary of the method: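 Human breast carcinoma MDA-kb2 cells, cultured without CO2, receive compounds alongside 0.5 nM (final) R1881 agonist. After 16 hr at 37C, viability is taken as live-cell protease signal.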

[20] = qHTS assay to identify small molecule phospholipidosis (PLD) inducers (AID 1259344; active = well fitted curve in the direction sought with a large enough effect; an effect the other way counts as inactive or inconclusive)
Summary of the method: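 Read-out is LipidTOX Red fluorescence (ex 595/em 615) imaged in HepG2 cells after 24 h compound exposure at 37 C, with Hoechst nuclear counterstain (ex 352/em 461) allowing per-cell normalisation.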

Sequence of Estrogen receptor (Homo sapiens) (P03372 whole entry, looked up): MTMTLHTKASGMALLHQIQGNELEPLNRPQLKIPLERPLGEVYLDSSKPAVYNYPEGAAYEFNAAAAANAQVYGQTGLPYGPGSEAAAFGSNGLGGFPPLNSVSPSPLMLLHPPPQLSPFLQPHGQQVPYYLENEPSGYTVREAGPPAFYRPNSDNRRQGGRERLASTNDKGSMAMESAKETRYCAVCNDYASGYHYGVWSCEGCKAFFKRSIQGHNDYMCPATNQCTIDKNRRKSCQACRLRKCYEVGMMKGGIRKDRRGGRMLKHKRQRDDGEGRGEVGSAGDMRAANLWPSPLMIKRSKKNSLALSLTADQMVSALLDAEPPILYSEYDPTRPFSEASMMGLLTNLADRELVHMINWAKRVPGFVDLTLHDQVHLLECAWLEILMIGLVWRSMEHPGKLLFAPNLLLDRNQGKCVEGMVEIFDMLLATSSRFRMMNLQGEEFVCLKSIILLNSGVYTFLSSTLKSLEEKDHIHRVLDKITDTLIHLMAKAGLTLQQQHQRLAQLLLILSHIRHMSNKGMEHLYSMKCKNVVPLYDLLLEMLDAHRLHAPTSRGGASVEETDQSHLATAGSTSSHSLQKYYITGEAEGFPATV
Sequence of Estrogen receptor beta (Homo sapiens) (Q92731 whole entry, looked up): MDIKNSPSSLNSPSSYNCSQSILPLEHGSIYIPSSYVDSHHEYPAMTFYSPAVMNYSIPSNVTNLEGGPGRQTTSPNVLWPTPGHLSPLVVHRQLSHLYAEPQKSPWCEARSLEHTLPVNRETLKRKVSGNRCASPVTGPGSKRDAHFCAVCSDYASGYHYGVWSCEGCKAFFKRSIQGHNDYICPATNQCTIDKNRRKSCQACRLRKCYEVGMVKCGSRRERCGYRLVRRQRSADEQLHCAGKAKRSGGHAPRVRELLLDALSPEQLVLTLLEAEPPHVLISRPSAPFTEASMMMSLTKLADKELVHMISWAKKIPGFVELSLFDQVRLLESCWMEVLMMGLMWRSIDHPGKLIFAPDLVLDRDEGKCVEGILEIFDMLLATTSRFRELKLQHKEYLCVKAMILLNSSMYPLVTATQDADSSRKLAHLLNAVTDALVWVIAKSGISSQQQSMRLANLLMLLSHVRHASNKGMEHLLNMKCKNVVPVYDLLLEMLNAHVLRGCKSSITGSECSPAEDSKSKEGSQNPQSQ
Sequence of Androgen receptor (Homo sapiens) (P10275 whole entry, looked up): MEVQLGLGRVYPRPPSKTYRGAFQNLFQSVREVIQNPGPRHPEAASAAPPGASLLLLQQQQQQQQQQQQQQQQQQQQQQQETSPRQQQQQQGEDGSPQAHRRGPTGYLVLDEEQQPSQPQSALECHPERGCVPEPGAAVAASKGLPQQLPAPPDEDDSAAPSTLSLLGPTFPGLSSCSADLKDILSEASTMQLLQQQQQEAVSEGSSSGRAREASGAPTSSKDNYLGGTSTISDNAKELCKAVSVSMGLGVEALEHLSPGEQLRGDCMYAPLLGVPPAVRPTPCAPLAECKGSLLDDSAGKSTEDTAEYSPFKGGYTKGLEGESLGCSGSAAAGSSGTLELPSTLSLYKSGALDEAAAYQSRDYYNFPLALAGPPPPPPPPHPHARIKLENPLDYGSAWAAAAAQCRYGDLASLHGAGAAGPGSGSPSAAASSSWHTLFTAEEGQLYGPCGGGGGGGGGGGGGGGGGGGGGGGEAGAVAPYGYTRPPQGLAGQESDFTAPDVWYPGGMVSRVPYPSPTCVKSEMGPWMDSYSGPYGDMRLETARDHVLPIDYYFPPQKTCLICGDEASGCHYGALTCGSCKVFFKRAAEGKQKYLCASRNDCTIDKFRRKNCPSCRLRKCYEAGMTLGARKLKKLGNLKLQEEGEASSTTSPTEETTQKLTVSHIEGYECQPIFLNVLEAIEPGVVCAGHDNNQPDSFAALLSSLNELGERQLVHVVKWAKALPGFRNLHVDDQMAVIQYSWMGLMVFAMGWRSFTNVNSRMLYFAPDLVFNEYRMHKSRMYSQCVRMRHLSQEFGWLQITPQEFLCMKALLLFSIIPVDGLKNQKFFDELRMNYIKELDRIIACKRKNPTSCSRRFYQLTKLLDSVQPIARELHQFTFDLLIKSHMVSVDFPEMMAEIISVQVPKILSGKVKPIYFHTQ

SMILES | Potency [1] | Potency [2] | Potency [3] | Potency [4] | Potency [5] | Potency [6] | Potency [7] | Potency [8] | Potency [9] | Potency [10] | Potency [11] | Potency [12] | Potency [13] | Potency [14] | Potency [15] | Potency [16] | Potency [17] | Potency [18] | Potency [19] | Potency [20]
COc1cc(C(C)=O)ccc1OCCCN1CCC(c2noc3cc(F)ccc23)CC1 | inactive | inactive | inactive | inactive | inactive | inactive | inactive | inactive | inactive | inactive | inactive |  |  |  |  |  |  |  |  | 
COC(=O)CC(C(C)=O)C(=O)OC (stereo not given) | inactive | inactive | inactive | inactive | inactive | inactive | inactive | inactive | inactive | inactive | inactive | inactive | inactive | inactive | inactive | inactive | inactive |  |  | 
O=C(O)CO | inactive | inactive | inactive | inactive | inactive | inactive | inactive | inactive | inactive | inactive | inactive |  | inactive | inactive | inactive |  | inactive | inactive |  | 
CCCCCCC(CO)CCCC (stereo not given) | inactive | inactive |  | inactive | inactive | inactive | inactive | inactive | inactive | inactive |  |  | inactive |  |  |  | inactive | inactive |  | 
CCCc1nc2c(C)cc(-c3nc4ccccc4n3C)cc2n1Cc1ccc(-c2ccccc2C(=O)O)cc1 | inactive | inactive | inactive |  | inactive |  |  | inactive | inactive | inactive | inactive |  | inactive | inactive | inactive |  |  |  |  | 
CC(=O)N[C@@H](Cc1ccc(O)cc1)C(=O)O | inactive | inactive |  |  | inactive | inactive | inactive | inactive | inactive | inactive |  |  | inactive | inactive | inactive |  | inactive | inactive |  | 
CCCCCCCCCCCCCCCC(=O)OCC | inactive | inactive | inactive |  | inactive | inactive | inactive | inactive | inactive | inactive | inactive |  | inactive |  |  |  |  | inactive |  | 
CCN(CC)C(=O)N1CCN(C)CC1 | inactive | inactive |  | inactive | inactive | inactive | inactive | inactive | inactive | inactive |  |  | inactive | inactive | inactive |  |  | inactive |  | 
CC(=O)OCCC1CCCCC1 | inactive |  | inactive | inactive | inactive | inactive | inactive | inactive | inactive | inactive | inactive |  | inactive | inactive | inactive |  |  | inactive | inactive | 
CCN(Cc1cccc(S(=O)(=O)O)c1)c1ccc(C(=C2C=CC(=[N+](CC)Cc3cccc(S(=O)(=O)O)c3)C=C2)c2ccccc2S(=O)(=O)[O-])cc1 | inactive | 19.4 µM (active) |  | 6.14 µM (active) | 12.2 µM (active) | 27.4 µM (active) | 17.3 µM (active) | inactive | 17.3 µM (active) |  | inactive |  | 3.08 µM (active) | inactive | inactive |  |  |  |  | 
CC(C)CC(O)CC(C)C | inactive | inactive | inactive |  | inactive | inactive | inactive | inactive | inactive | inactive | inactive |  | inactive |  |  |  |  | inactive |  | 
O=C(O)CCC(=O)c1ccc(-c2ccccc2)cc1 | inactive |  |  | 13.3 µM (active) | inactive | inactive | inactive | inactive | inactive | inactive |  | inactive | inactive | inactive |  | inactive | inactive | inactive | inactive | inactive
O=C(Oc1ccccc1)c1ccc2ccccc2c1O | inactive |  |  | 9.69 µM (active) | inactive | inactive | inactive | inactive | inactive | inactive |  | inactive | inactive |  |  | inactive | inactive | inactive | inactive | 
CC(C)c1ccc(C(=O)N=C(N)N)cc1S(C)(=O)=O | inactive |  | inactive | inactive | inactive | inactive | inactive | inactive | inactive | inactive | inactive |  | inactive | inactive |  |  | inactive | inactive | inactive | 
NC(=O)CCCCC(N)=O | inactive | inactive |  | inactive | inactive | inactive | inactive | inactive | inactive | inactive | inactive |  | inactive | inactive | inactive |  | inactive | inactive |  | 
CC(C)COC(=O)c1ccc(O)cc1 | inactive | inactive |  |  | inactive | inactive | inactive | inactive | inactive | inactive |  |  | inactive |  |  |  |  | inactive |  | 
O=P(O)(O)Oc1ccccc1 | inactive | inactive |  | inactive | inactive | inactive | inactive | inactive | inactive | inactive | inactive |  |  | inactive | inactive |  |  | inactive |  | 
CN=C(N)NC(=O)Nc1c(C)cccc1C | inactive | inactive | inactive |  | inactive | inactive | inactive | inactive | inactive | inactive | inactive |  | inactive |  |  |  | inactive | inactive |  | 
